Holding throughout (experiment): NCI-60 one-dose screen, 48 h (100 = growth as untreated, 0 = no growth, -100 = all killed)
Conditions in all cases: 10 µM unless noted

Assay [1] relates to HCT-15 colon.
In assay [2] the test system is HT29 colon.
Assay [3] relates to SNB-75 CNS.
Assay [4] concerns SNB-19 CNS.
The test system of assay [5] is U251 CNS.
For assay [6], the system named is PC-3 prostate.
Assay [7] concerns SK-MEL-5 melanoma.
Assay [8] relates to UACC-62 melanoma.
For assay [9], the system named is LOX IMVI melanoma.
Assay [10] deals with SK-MEL-28 melanoma.

The panel holds about 83,000 compounds, 20% with a hit somewhere; the sample as a whole holds those more often.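 Assay: single dose, 48 h. Readout: percent growth (0 = no net growth; negative = cell death). Active: <10.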 A number with no mark means an inactive call. Active and inactive are the calls of the source.

Take `CCOC(=O)/C=C1\S/C(=N\Nc2cc(=O)[nH]c3ccc(OC)cc23)N(c2ccccc2)C1=O`: the growth in assay [1] was 93.3%; in assay [2] it was 108%; in assay [3] it was 91.1%; in [4], 95%; in assay [5], 92.9%; in assay [6] it was 99.3%. Moreover, the growth in [7] is 103%; in assay [8], 100%; in [9] it was 97.3%; in assay [10], 108%.
For the compound `C(=N\Nc1nnc2n1N=C(c1ccccc1)CS2)/c1ccc(OCc2ccccc2)cc1`, the growth in assay [1] is 97.4%; in assay [2] it was 114%; in [3], 108%; in assay [4], 102%; in assay [5], 97.6%; in [6], 76.2%. The growth in assay [7] is 82.9%; in [8] it was 89.8%; in assay [9], 95.8%; in [10], 104%.
For `O=C(Nc1ccccc1C(F)(F)F)C1=NCCCCN1`, the growth in assay [1] is 97.8%; in assay [2], 98.7%; in [3], 88%; in [4], 97.7%; in assay [5], 103%; in assay [6] it was 96.5%. For the same compound, the growth in assay [7] was 100%; in [8], 93.3%; in [9], 96.2%; in [10], 106%.
As to `C=CC(=O)NCc1cccc(Nc2ncc(Br)c(NCCCNC(=O)C3CCC3)n2)c1`, the growth in assay [1] was 0.948% (active); in [2], -18.2% (active); in assay [3], -70.4% (active); in [4], 3.56% (active); in [5], -2.33% (active); in assay [6] it was 7.62% (active). Besides, the growth in assay [7] was -39.8% (active); in [8], -41.6% (active); in [9], -41.1% (active); in assay [10], -15.7% (active).
Consider `Cn1cc(-c2csc(-c3cn(CCO)c4ccc(F)cc34)n2)c2cccnc21`, for which the growth in assay [1] is 41.5%; in assay [2], 18.2%; in assay [3] it was 46.4%; in assay [4] it was 69.6%; in assay [5], 49.3%; in assay [6], 44.6%. Also, the growth was 62.9% in assay [7], 52.4% in assay [8], 44.8% in [9] and 74.4% in assay [10].
Take `Cc1nn(C)c2ncnc(Nc3ccccc3Br)c12`: the growth in [1] was 101%; in [2], 97.7%; in assay [3] it was 111%; in assay [4] it was 101%; in assay [5], 95.3%; in assay [6], 102%. In addition, the growth was 97.7% in assay [7], 93.3% in [8], 101% in assay [9] and 102% in assay [10].
For `COc1cccc(-c2cc(-c3ccc(Nc4nc(Nc5ccc(Cl)cc5)nc(Nc5ccc(Cl)cc5)n4)cc3)nc(N)c2C#N)c1`, the growth in assay [1] is 22.8%; in assay [2], 16.8%; in assay [3], 65.9%; in assay [4] it was 106%; in [5] it was 3.83% (active); in [6] it was -5.44% (active). For the same compound, the growth in [7] is 13%; in [8], 76.4%; in assay [9], -33.6% (active); in assay [10] it was -59.7% (active).
As to `COc1ccc(/C=N\NC(=O)c2ccc3nc(-c4ccc(Cl)cc4)[nH]c3c2)cc1`, the growth is 57.5% in [1]; 21.9% in assay [2]; 91.9% in [3]; 24.2% in [4]; 7.96% (active) in [5]; -4.4% (active) in [6]. The growth in [7] was 33.7%; in assay [8], 30.9%; in assay [9], 0.882% (active); in assay [10], 12.5%.
Consider `Nc1ncc(-c2ccc3ncnc(N4CCc5cc(F)c(Cl)cc54)c3c2)cc1C(F)(F)F`, for which the growth in assay [1] is 17.9%; in [2], 20.4%; in [3], -14.3% (active); in assay [4] it was 46.1%; in assay [5], 47.8%; in assay [6], 25.2%. The growth is 37.8% in assay [7], 20.4% in assay [8], 12.7% in [9] and 38.3% in assay [10].
Consider `O=C(OCC(O)(CO)C(=O)NC12CC3CC(CC(C3)C1)C2)c1ccc(Cl)cc1` (stereo not given), for which the growth was 104% in assay [1]; 94.8% in assay [2]; 97.6% in [3]; 96.2% in [4]; 93.5% in [5]; 93.7% in [6]. Further, the growth was 101% in assay [7], 97.4% in [8], 95.2% in assay [9] and 113% in assay [10].
With `COC(=O)[C@@H](Cc1c[nH]c2ccccc12)NC(=O)[C@H](Cc1ccccc1)NCc1ccncc1`, the growth is 110% in assay [1]; 87.5% in assay [2]; 93% in assay [3]; 93.3% in assay [4]; 92.7% in assay [5]; 78.5% in [6]. Besides, the growth in assay [7] was 102%; in assay [8] it was 95.3%; in assay [9], 95%; in assay [10], 122%.
As for `Cc1oc2ccc(O)c(CN3CCCCCC3)c2c1C(=O)Nc1ccc(C(F)(F)F)cc1`, the growth in assay [1] was 45.1%; in [2], 80.5%; in [3] it was 50.6%; in assay [4], 69.9%; in [5], 55.1%; in assay [6], 45.7%. Also, the growth in assay [7] is 70%; in assay [8], 67.3%; in [9] it was 39.2%; in [10] it was 76.9%.
Turning to `CC(=O)O[C@H]1C[C@@]2(C)[C@@H](C[C@@H](O)[C@H]3[C@@]4(C)CC[C@H](N5CCCC5)[C@@H](C)[C@@H]4CC[C@@]32C)/C1=C(\CCC=C(C)C)C(=O)O`, the growth in [1] was 94.5%; in [2], 103%; in assay [3], 97.7%; in assay [4], 99.6%; in [5], 99.5%; in [6] it was 92.8%. The growth was 96.2% in [7], 94.9% in [8], 97% in assay [9] and 92.9% in assay [10].

The record behind these values is PubChem BioAssay (NCI).
